Screening data: PubChem, several laboratories
A selection: hits, their analogues and other compounds. The true share with any hit is near 3.2%.
GDH-TPI counter = inhibits GDH-TPI coupling enzymes, artifact for Mtb FBA screen; GDH-TPI coupled enzyme counterscreen, NADH absorbance; inhibition, % at 4.8 µM; actives 1.2% (n = 360,000); AID 588335; in the data active means inhibition above about 30%;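 further: 0% = DMSO wells and 100% = wells lacking the enzyme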
Mtb UGM inh = blocks M. tuberculosis UGM enzyme; P9WIQ1; purified UGM, fluorescence polarization probe displacement; inhibition, % at 10 µM; actives 0.06% (n = 320,000); AID 504406; in the data active means inhibition above about 10%, passing the limit was not always enough
Target sequence (P9WIQ1 whole entry, looked up): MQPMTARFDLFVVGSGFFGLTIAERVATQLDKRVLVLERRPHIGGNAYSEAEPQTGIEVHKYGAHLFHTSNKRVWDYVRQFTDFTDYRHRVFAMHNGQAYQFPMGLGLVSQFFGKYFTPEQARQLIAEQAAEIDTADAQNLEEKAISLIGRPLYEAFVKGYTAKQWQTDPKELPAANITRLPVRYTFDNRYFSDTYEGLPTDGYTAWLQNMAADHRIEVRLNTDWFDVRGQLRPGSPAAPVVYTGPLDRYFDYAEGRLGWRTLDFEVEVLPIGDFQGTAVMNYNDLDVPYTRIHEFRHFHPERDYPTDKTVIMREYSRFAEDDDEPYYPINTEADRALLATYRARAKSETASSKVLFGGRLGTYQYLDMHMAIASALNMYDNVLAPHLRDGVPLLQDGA
PriA SSB inh = inhibitors of Klebsiella pneumoniae PriA binding to SSB C-terminal tail; AlphaScreen SSBct-PriA binding, biotinylated peptide; inhibition, % at 33 µM; actives 0.6% (n = 430,000); AID 1272365; in the data active means inhibition mostly above about 37%, no sharp cut-off; inactive means mostly below about 20%;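 further: plate controls were negative control peptide for no effect and reference peptide for full effect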
Mtb FBA inh = inhibits M. tuberculosis FBA enzyme; actives 2.3% (n = 360,000); inhibition, % at 1 µM; purified M. tuberculosis FBA, fluorescence read-out; in the data active means inhibition above about 27%;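 further: 0% = vehicle and 100% = reference inhibitor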
Mtb betalactam = beta-lactam sensitization of Mtb H37Rv | inhibition, % at 25 µM | M. tuberculosis H37Rv growth with meropenem, percent inhibition | AID 434955 | actives 0.27% (n = 330,000); call rule not given here;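 further: growth measured after seven days incubation then overnight dye step; 0% = bacteria only wells and 100% = bacteria with antibiotic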
Rv3671c protease = Rv3671c (M. tuberculosis) protease inhibition | P9WHR9 | inhibition, % at 5.96 µM | actives 0.048% (n = 320,000); in the data active means inhibition above about 38%;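 further: extracellular domain of Rv3671c used as enzyme; 0% = enzyme with DMSO and 100% = no enzyme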
* = called active by the depositor; ? = inconclusive; . = no result given; + = active, no number; ! = not active in a repeat.

SMILES	GDH-TPI counter	Mtb UGM inh	PriA SSB inh	Mtb FBA inh	Mtb betalactam	Rv3671c protease
Cc1cccn2c(=O)c3cc(C(=O)NCCN4CCOCC4)n(C)c3nc12	9.1	-2.1	5.6	121.3*	-0.7	7.3
COc1cc2ccccc2cc1C(=O)N(CCN(C)C)c1nc2c(OC)ccc(OC)c2s1	17.7	1.9	46.0*	1.0	79.2	-5.4
CCCN(Cc1ccsc1)S(=O)(=O)C1CC1	.	.	-25.0	.	.	.
O=[N+]([O-])c1ccc(SCCc2ccncc2)cc1	42.1*!	3.4	-1.4	-3.1	-6.3	-2.8
CC1CCCCC1NC(=O)NC(=O)COC(=O)c1cncc(Br)c1 (centres undefined)	0.3	.	6.3	1.8	1.5	-5.0
COc1ccc(N=C2S/C(=C\c3ccc(OCC(=O)O)cc3)C(=O)N2CCc2c[nH]c3ccccc23)cc1	23.6	.	50.6*	4.0	.	.
O=C(O)c1sc2cc(C(F)(F)F)cnc2c1-c1ccccn1	11.7	0.7	-2.2	146.2*	2.1	11.3
CNc1oc(-c2ccccc2)nc1C#N	-0.5	0.4	6.4	180.6*	-10.8	0.4
Cc1ccc(-c2cc3nc4c(c(=O)n3[nH]2)CCCC4)cc1	8.1	-3.2	-1.1	16.3	1.8	5.1
COc1ccc(C=Nn2c(-c3ccco3)nc3ccccc3c2=O)cc1	.	.	-1.9	.	.	.
COc1ccc2cc3cc(C(=O)N4CCN(c5ccccn5)CC4)oc3nc2c1	41.7*	0.0	-10.2	1.8	18.8	0.7
CCCCn1c(=O)[nH]c(=O)c2c1nc(-c1ccncc1)n2CCOC	-11.8	-0.6	-11.1	7.8	-3.6	-7.1
Cc1cc2cc(CNS(=O)(=O)c3ccc(Br)cc3)ccc2n1C	.	.	36.0*	.	.	.
COC(=O)c1ccc(CSc2ccc(NC(=O)c3cccc(F)c3)nn2)o1	.	.	-11.0	.	.	.
Cc1ccc2[nH]c(CSc3ccccc3)cc(=O)c2c1	15.0	-0.2	1.3	1.0	5.6	1.4
CC1CCCCC1NC(=O)NC(=O)COC(=O)c1nccnc1N (centres undefined)	16.4	-2.4	0.9	118.4*	1.7	1.5
COc1ccc2cc3cc(C(=O)NC(C)C)oc3nc2c1	31.5*	0.5	-13.0	+	52.7	1.3
CCn1c(O)c(C2=NCCCC2)c2ccccc21	35.8*	0.3	6.1	-0.4	8.6	9.4
NS(=O)(=O)c1cccc(NC(=O)c2cc(-c3cccs3)nc3ccccc23)c1	12.6	1.7	-1.5	25.8	-3.9	-36.3
COc1ccc(-c2cc(=O)c3c(O)cc(O)cc3o2)cc1	33.7*	0.4	-11.7	2.3	-0.5	-27.2
CCOC(=O)/C(C#N)=C/N=c1ccc(C)cn1C	39.3*	2.7	-7.4	1.9	-1.7	0.8
CC(C)c1cc(C(C)C)c(C(C)C)c([N+](=O)[O-])c1N	.	.	35.0*	.	.	.
Cc1ccc(-c2cc(NS(=O)(=O)c3c(C)n[nH]c3C)n(C3CCS(=O)(=O)C3)n2)cc1 (centres undefined)	.	.	15.0	.	.	.
CCOC(=O)c1c(NC(=O)CSc2nc(C)cc(C)c2C#N)sc(C)c1C	.	.	-3.0	.	.	.
CCOC(=O)c1sc(C)c2c(=O)n(CC)nnc12	32.3*	3.0	5.1	4.1	-7.2	-3.4
SMILES	GDH-TPI counter	Mtb UGM inh	PriA SSB inh	Mtb FBA inh	Mtb betalactam	Rv3671c protease
N#Cc1c(N2CCCC(O)C2)nc(N)c2c(N)nc3c(c12)CC(=O)N3C12CC3CC(CC(C3)C1)C2 (centres undefined)	25.8	3.7	62.6*	0.7	?	-92.6
CCOc1ccc(C(=O)Nc2nc3ccc(NC(C)=O)cc3s2)cc1	.	.	0.0	.	.	.
O=S1(=O)N=C(N/N=C/c2cccs2)c2ccccc21	38.6*	1.4	.	-3.4	5.3	6.9
COc1ccc2[nH]c(C)cc(=O)c2c1	7.0	-1.0	-5.9	12.8	-12.4	0.3
O=C(O)c1ccc2cnccc2c1	.	.	2.0	.	.	.
CC1CCCC(C)N1N=Cc1ccc(O)c(O)c1 (centres undefined)	.	.	-2.0	.	.	.
COc1ccccc1CNC(=O)Cn1cnc2c(-c3ccc(Cl)cc3)csc2c1=O	.	.	-20.0	.	.	.
O=C(Cn1cnc2nc(N3CCC[C@H](C(=O)NC4CC4)C3)sc2c1=O)Nc1ccc(F)c(F)c1	.	.	-8.0	.	.	.
CN(Cc1ccco1)S(=O)(=O)c1ccc(C(=O)NCc2ccccc2)cc1	.	.	3.0	.	.	.
COc1ccc2c(=O)c(Oc3ccc(C(=O)N4CCC(C(N)=O)CC4)cc3)c(C)oc2c1	.	.	-13.0	.	.	.
COc1ccc2oc(C(=O)Nc3nc4ccccc4[nH]3)c(C)c2c1	44.5*	1.5	2.4	2.9	.	-12.2
COc1ccc(-c2cnc3ncnn3c2N)cc1	7.3	1.5	-11.5	0.2	1.7	-10.1
CN(C)C(=O)c1cccc(-c2cnc3cccnn23)c1	11.1	.	.	132.0*	.	.
C=CC(=O)N1C/C(=C/c2ccc(Cl)cc2)C(=O)/C(=C\c2ccc(Cl)cc2)C1	22.5	.	-6.0	-0.2	.	.
COC(=O)CSC1CCN(C(=O)c2ccc(-c3ccsc3)cc2)C1 (centres undefined)	.	.	-17.0	.	.	.
CCc1ccc2c(c1)C(c1ccc([N+](=O)[O-])cc1)=NNC(c1ccc(Br)cc1)=N2	1.1	51.7*	-5.1	-3.6	59.6	-10.1
CC1CN(S(=O)(=O)c2ccc(C(=O)Nc3nccs3)cc2)CC(C)O1 (centres undefined)	42.6*	-4.1	-11.2	2.4	-7.1	-1.6
O=C(NCCCn1ccnc1)C(=O)NCC1OCCN1C(=O)c1ccc2c(c1)OCO2 (centres undefined)	.	.	71.0*	.	.	.
O=C(Nc1cccc(-c2cn3cccnc3n2)c1)c1cc(Br)ccc1Cl	.	.	-10.0	.	.	.
O=C(O)c1cc(-c2ccc(Cl)s2)nc2ccccc12	8.2	2.7	-5.3	159.4*	-16.4	-1.3
CCC(CC)n1ccc(C(=O)Nc2nc(-c3ccccn3)cs2)n1	.	.	3.5	.	.	.
CC(C)=CCOc1ccc2c(C)c(CC(=O)N3C[C@H]4C[C@H](C3)c3cccc(=O)n3C4)c(=O)oc2c1C	.	.	4.2	.	.	.
COc1ccc(Cl)cc1C(=O)NCC#CCOc1ccc2c(c1)OCO2	.	.	2.0	.	.	.
CCc1cc(=O)oc2c3c(cc(OCC(=O)NCc4cccnc4)c12)OC(C)(C)CC3	3.9	3.2	0.9	+	-3.9	-6.3
O=C(N/N=C/c1sc(=O)[nH]c1-[n+]1ccccc1)c1ccccc1[O-]	55.0*	0.9	.	-4.7	-8.0	3.1
SMILES	GDH-TPI counter	Mtb UGM inh	PriA SSB inh	Mtb FBA inh	Mtb betalactam	Rv3671c protease
COc1ccccc1C(=O)NC(=O)COC(=O)c1cnccn1	3.6	.	.	-0.6	.	.
N#Cc1c(C(F)(F)F)cc(-c2ccccc2)[nH]c1=O	0.3	0.9	-10.2	+	-11.7	-0.5
CCOC(=O)c1nc(Nc2ccc(C)cc2)c2ccccc2n1	34.4*	0.6	-6.9	-2.8	-7.0	-9.6
O=C(CN1NC(=C2CC2)C=CC1=O)Nc1nc(-c2ccccn2)cs1	.	.	31.2	.	.	.
C/C(=N\NC(=O)c1ccc2c(c1)OCO2)c1ccc(O)cc1	32.9*	-4.3	.	-1.4	-1.4	-4.3
COc1cccc(CNC(=S)Nc2ccc3c(c2)c(=O)n(C)n3Cc2csc(C)n2)c1	5.5	.	.	18.0	.	.
CCOc1ccccc1N1C(=O)NC(=O)/C(=C/c2ccc3c4c(cccc24)CC3)C1=O	23.5	-4.1	-2.0	38.3*	-2.0	-10.0
O=S(=O)(NN=C/C=C/c1ccccc1)c1ccc(Cl)cc1	.	.	5.3	.	.	.
